Consider seven sequences from paper PMC7862700, “An all-to-all approach to the identification of sequence-specific readers for epigenetic DNA modifications on cytosine”.

Assay in all cases: DAPPL (digital affinity profiling via proximity ligation, sequencing); 10 mM Tris-HCl pH 7.5, 50 mM NaCl, 1 mM DTT, 4% glycerol, room temperature, 30 min; GST-TFs on glutathione beads, 16-mer random dsDNA library, 0.1% formaldehyde crosslink after washing; high values mean tight binding
Conditions in all cases: protein: recombinant; tags: N-terminal GST; dsDNA, one strand shown

One assay deals with T1, FLI1 (Homo sapiens, UniProt Q01543 1-452).
T1 sequence: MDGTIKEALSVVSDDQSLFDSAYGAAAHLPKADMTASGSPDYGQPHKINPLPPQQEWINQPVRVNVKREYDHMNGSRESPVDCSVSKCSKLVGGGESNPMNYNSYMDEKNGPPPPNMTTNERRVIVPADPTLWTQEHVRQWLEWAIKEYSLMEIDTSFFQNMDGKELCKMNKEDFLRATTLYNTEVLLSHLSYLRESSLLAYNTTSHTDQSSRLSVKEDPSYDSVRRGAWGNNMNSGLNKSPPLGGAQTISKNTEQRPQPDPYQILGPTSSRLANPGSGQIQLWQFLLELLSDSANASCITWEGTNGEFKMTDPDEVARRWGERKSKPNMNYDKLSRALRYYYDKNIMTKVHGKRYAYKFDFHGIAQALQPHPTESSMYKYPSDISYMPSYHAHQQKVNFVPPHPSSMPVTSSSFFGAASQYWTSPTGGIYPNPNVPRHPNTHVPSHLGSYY
Put shortly: (§1)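 After expression in yeast as GST fusions, human transcription factors were bound to glutathione beads, DNA-barcoded and mixed with a tag-only sample. The pools were incubated with 200 nmole of a 16-mer random double-stranded DNA library in Tris/NaCl/DTT/glycerol buffer (30 min, room temperature), washed and crosslinked with 0.1% formaldehyde. Proximity ligation with BsaI/T4 ligase ran for 1 h at 37 °C, before PCR amplification and sequencing on an Illumina NextSeq500. Binding signal is a hexamer's read frequency for a factor divided by its frequency for the tag-only sample.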

In another assay the target is T2, ELK1 (Homo sapiens, UniProt P19419 1-428).
T2 sequence: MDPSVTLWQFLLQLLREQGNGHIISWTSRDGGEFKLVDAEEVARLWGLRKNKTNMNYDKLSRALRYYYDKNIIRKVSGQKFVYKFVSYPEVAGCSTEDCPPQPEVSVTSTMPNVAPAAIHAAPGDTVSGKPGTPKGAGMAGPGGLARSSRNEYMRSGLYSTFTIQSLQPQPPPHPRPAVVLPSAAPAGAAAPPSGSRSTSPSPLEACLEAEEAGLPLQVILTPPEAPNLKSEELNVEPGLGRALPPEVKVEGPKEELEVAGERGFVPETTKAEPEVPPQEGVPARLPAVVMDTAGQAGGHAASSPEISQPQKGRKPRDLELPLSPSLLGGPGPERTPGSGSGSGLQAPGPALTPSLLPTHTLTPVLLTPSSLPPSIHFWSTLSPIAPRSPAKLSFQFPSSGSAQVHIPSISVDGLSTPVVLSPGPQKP
A digest of the protocol:
as §1

A further assay deals with T3, GABPA (Homo sapiens, UniProt Q06546 1-454).
T3 sequence: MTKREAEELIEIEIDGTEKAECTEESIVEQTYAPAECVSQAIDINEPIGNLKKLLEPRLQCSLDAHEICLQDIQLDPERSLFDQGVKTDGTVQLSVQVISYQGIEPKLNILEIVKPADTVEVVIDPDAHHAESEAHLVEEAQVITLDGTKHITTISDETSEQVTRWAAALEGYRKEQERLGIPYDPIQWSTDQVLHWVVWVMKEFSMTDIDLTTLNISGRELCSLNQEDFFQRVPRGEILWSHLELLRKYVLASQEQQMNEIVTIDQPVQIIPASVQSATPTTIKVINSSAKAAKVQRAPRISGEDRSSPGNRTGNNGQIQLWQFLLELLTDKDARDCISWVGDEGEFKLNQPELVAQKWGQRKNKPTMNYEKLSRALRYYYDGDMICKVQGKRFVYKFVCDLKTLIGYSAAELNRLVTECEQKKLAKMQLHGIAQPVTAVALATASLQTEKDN
Put shortly:
as §1

The target of another assay is T4, ERG (Homo sapiens, UniProt P11308 1-479).
T4 sequence: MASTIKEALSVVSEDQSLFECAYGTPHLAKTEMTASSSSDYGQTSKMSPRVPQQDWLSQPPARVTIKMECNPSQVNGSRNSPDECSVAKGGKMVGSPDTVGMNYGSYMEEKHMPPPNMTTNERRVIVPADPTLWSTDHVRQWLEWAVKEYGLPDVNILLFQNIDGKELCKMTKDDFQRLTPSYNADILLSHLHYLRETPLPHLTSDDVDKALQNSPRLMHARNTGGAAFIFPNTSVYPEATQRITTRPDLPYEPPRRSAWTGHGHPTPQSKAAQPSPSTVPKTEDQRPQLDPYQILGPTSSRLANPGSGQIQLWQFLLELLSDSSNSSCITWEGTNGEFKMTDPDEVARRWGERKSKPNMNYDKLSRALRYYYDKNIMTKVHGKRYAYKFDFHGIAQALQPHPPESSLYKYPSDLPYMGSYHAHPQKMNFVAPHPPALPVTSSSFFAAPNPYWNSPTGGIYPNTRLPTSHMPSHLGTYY
Put shortly: as §1

The target of a further assay is ELF1 (Homo sapiens, UniProt P32519 1-619). A digest of the protocol: as §1
Another assay concerns the target T5, EHF (Homo sapiens, UniProt Q9NZC4 1-300).
T5 sequence: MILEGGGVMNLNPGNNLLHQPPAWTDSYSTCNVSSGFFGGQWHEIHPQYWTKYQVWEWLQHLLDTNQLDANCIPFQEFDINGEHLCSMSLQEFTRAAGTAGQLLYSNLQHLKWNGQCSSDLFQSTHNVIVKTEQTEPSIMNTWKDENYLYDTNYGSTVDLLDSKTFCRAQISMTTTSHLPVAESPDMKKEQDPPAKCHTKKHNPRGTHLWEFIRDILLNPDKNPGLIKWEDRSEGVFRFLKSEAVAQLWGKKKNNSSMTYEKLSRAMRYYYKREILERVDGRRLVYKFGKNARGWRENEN
A digest of the protocol:
as §1

Another assay deals with SPI1 (Homo sapiens, UniProt P17947 1-270). A digest of the protocol:
as §1

Another assay has as its target SPIB (Homo sapiens, UniProt Q01892 1-262). Put shortly:
as §1

The next assay deals with T6, ELK3 (Homo sapiens, UniProt P41970 1-407).
T6 sequence: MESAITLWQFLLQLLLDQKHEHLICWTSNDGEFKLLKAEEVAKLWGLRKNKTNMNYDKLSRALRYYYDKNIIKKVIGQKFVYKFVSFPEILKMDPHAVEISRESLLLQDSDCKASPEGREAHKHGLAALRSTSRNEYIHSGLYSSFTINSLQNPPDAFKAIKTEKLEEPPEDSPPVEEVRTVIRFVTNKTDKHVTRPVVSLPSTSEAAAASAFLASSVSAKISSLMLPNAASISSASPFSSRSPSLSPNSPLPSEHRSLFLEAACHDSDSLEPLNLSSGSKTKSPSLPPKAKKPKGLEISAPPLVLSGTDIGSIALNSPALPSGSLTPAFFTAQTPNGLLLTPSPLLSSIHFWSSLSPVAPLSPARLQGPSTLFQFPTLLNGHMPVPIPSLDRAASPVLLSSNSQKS
Put shortly: as §1

SPIB, sequence (Q01892 whole entry): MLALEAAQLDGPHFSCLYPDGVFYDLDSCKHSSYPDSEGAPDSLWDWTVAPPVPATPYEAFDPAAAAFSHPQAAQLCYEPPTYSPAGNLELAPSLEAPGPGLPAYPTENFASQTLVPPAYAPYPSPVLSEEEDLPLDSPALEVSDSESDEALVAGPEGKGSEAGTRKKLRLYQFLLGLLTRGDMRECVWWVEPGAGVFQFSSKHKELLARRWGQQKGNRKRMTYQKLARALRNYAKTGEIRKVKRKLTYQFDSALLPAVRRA
ELF1, sequence (P32519 whole entry): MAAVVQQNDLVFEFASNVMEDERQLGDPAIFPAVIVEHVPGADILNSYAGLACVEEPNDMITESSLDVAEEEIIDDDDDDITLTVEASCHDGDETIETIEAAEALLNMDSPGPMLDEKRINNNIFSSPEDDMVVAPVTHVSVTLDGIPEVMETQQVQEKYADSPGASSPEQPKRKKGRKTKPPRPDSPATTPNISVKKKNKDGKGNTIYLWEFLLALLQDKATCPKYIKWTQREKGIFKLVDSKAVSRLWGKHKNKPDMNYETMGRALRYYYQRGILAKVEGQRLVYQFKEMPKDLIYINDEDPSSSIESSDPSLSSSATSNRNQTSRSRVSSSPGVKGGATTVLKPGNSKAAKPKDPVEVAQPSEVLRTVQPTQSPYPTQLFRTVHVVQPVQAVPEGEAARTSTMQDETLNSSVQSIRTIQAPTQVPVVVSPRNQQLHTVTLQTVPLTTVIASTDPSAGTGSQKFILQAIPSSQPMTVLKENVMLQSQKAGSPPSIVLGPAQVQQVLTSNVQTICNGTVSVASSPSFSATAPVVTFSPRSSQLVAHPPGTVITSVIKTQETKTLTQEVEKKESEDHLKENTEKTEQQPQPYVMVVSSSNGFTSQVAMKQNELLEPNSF

On to TGCGTA, for which the binding signal was 1.15 fold enrichment (6-mer frequency, TF over GST control) with FLI1; 1.15 fold enrichment (6-mer frequency, TF over GST control) with ELK1; 1.06 fold enrichment (6-mer frequency, TF over GST control) with GABPA; 1.05 fold enrichment (6-mer frequency, TF over GST control) with ERG; 1.1 fold enrichment (6-mer frequency, TF over GST control) with ELF1; 1.06 fold enrichment (6-mer frequency, TF over GST control) in the assay with EHF. In addition, the binding signal with SPI1 is 1.17 fold enrichment (6-mer frequency, TF over GST control); in the assay with SPIB it was 1.22 fold enrichment (6-mer frequency, TF over GST control); with ELK3 it was 1.09 fold enrichment (6-mer frequency, TF over GST control).
For CATATC, the binding signal with FLI1 was 1.25 fold enrichment (6-mer frequency, TF over GST control); in the assay with ELK1, 1.39 fold enrichment (6-mer frequency, TF over GST control); with GABPA, 1.26 fold enrichment (6-mer frequency, TF over GST control); with ERG, 1.37 fold enrichment (6-mer frequency, TF over GST control); in the assay with ELF1, 1.32 fold enrichment (6-mer frequency, TF over GST control); in the assay with EHF it was 1.36 fold enrichment (6-mer frequency, TF over GST control). In addition, the binding signal in the assay with SPI1 is 1.3 fold enrichment (6-mer frequency, TF over GST control); with SPIB, 1.32 fold enrichment (6-mer frequency, TF over GST control); with ELK3, 1.34 fold enrichment (6-mer frequency, TF over GST control).
Turning to AACCAC, the binding signal in the assay with FLI1 was 1.18 fold enrichment (6-mer frequency, TF over GST control); with ELK1, 1.19 fold enrichment (6-mer frequency, TF over GST control); in the assay with GABPA it was 1.17 fold enrichment (6-mer frequency, TF over GST control); with ERG, 1.15 fold enrichment (6-mer frequency, TF over GST control); with ELF1 it was 1.25 fold enrichment (6-mer frequency, TF over GST control); with EHF it was 1.16 fold enrichment (6-mer frequency, TF over GST control). The binding signal is 1.12 fold enrichment (6-mer frequency, TF over GST control) with SPI1; 1.19 fold enrichment (6-mer frequency, TF over GST control) with SPIB; 1.29 fold enrichment (6-mer frequency, TF over GST control) with ELK3.
For the sequence ACACTA, the binding signal is 1.11 fold enrichment (6-mer frequency, TF over GST control) with FLI1; 1.17 fold enrichment (6-mer frequency, TF over GST control) with ELK1; 1.13 fold enrichment (6-mer frequency, TF over GST control) with GABPA; 1.12 fold enrichment (6-mer frequency, TF over GST control) with ERG; 1.19 fold enrichment (6-mer frequency, TF over GST control) with ELF1; 1.15 fold enrichment (6-mer frequency, TF over GST control) in the assay with EHF. In addition, the binding signal was 1.11 fold enrichment (6-mer frequency, TF over GST control) in the assay with SPI1; 1.09 fold enrichment (6-mer frequency, TF over GST control) with SPIB; 1.1 fold enrichment (6-mer frequency, TF over GST control) with ELK3.
As to GTATCA, the binding signal in the assay with FLI1 is 1.14 fold enrichment (6-mer frequency, TF over GST control); with ELK1, 1.07 fold enrichment (6-mer frequency, TF over GST control); in the assay with GABPA it was 1.18 fold enrichment (6-mer frequency, TF over GST control); with ERG, 1.05 fold enrichment (6-mer frequency, TF over GST control); in the assay with ELF1, 1.05 fold enrichment (6-mer frequency, TF over GST control); in the assay with EHF, 1.1 fold enrichment (6-mer frequency, TF over GST control). For the same sequence, the binding signal was 1.06 fold enrichment (6-mer frequency, TF over GST control) in the assay with SPI1; 1.02 fold enrichment (6-mer frequency, TF over GST control) with SPIB; 1.1 fold enrichment (6-mer frequency, TF over GST control) with ELK3.
Regarding CACTAC, the binding signal with FLI1 was 1.38 fold enrichment (6-mer frequency, TF over GST control); in the assay with ELK1, 1.37 fold enrichment (6-mer frequency, TF over GST control); with GABPA it was 1.36 fold enrichment (6-mer frequency, TF over GST control); with ERG, 1.31 fold enrichment (6-mer frequency, TF over GST control); in the assay with ELF1, 1.33 fold enrichment (6-mer frequency, TF over GST control); with EHF, 1.28 fold enrichment (6-mer frequency, TF over GST control). Further, the binding signal with SPI1 is 1.17 fold enrichment (6-mer frequency, TF over GST control); with SPIB, 1.36 fold enrichment (6-mer frequency, TF over GST control); in the assay with ELK3 it was 1.27 fold enrichment (6-mer frequency, TF over GST control).
As for CACATA, the binding signal with FLI1 is 1.14 fold enrichment (6-mer frequency, TF over GST control); in the assay with ELK1, 1.14 fold enrichment (6-mer frequency, TF over GST control); with GABPA, 1.11 fold enrichment (6-mer frequency, TF over GST control); in the assay with ERG it was 1.14 fold enrichment (6-mer frequency, TF over GST control); with ELF1, 1.18 fold enrichment (6-mer frequency, TF over GST control); with EHF, 1.13 fold enrichment (6-mer frequency, TF over GST control). For the same sequence, the binding signal with SPI1 is 1.11 fold enrichment (6-mer frequency, TF over GST control); in the assay with SPIB it was 1.06 fold enrichment (6-mer frequency, TF over GST control); with ELK3, 1.17 fold enrichment (6-mer frequency, TF over GST control).
